This is an account of results in PubChem BioAssay (NCATS).

Results filed as inconclusive are left out. Activity calls are given as the source filed them. Unless noted, the call rests on the fitted dose curve; in most records, active means well fitted curve in the direction sought with a large enough effect; inconclusive means small, poorly fitted or top-dose-only effect, or another doubt; inactive means no such curve, though single readings can be large; an effect the other way counts as inactive or inconclusive.

The target in experiment [1] is Thyrotropin receptor (Homo sapiens) (UniProt P16473). Kind of experiment: qHTS Assay for Antagonists of the Thyroid Stimulating Hormone Receptor (AID 488980). Further: series mostly up to about 58 µM; 0% is about no effect. In short, it runs like this: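 Inhibition of cAMP raised by EC80 TSH (4 nM final) was read by HTRF, with lysate cAMP competing against cAMP-d2 for cryptate antibody after 30 min at room temperature. The cells were transfected HEK293 held in phosphodiesterase inhibitor RO 20-1724 at 70 uM.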
Chain of Thyrotropin receptor (Homo sapiens) (P16473 whole entry, looked up): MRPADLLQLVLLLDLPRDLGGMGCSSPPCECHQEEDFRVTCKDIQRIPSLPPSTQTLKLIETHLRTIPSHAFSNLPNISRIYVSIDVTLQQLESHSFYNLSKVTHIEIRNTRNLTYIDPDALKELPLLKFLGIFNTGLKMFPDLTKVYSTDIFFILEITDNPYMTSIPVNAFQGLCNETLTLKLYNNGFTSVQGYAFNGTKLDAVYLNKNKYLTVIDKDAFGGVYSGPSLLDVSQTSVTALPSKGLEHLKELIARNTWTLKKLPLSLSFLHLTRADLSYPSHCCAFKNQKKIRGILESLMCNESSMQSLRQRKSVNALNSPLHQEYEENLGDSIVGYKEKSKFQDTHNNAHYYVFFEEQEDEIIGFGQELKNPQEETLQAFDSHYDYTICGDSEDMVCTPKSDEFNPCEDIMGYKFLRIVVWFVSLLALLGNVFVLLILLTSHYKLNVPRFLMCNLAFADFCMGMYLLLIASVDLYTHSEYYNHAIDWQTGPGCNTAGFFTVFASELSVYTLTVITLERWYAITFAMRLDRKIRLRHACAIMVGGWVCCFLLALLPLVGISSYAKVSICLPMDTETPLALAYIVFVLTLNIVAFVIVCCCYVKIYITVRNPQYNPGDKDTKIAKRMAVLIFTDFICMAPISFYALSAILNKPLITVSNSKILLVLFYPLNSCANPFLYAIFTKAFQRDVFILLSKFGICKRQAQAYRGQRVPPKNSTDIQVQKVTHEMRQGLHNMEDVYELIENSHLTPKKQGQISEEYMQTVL

The nature of experiment [2]: Validation screen for small molecules that induce genotoxicity in human embryonic kidney (HEK293T) cells expressing luciferase-tagged ELG1 (AID 493106). Further: potency means the concentration at half of the fitted maximal effect. A digest of the protocol:
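Luminescence from an ELG1-luciferase fusion serves as the read-out, rising when genetic stress elevates ELG1 protein. HEK293T reporter cells (2,000 per well) received 23 nL compound, incubated 16 hr at 37 °C, then ONE-Glo for 30 min at room temperature.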

In experiment [3] the target is ATPase family AAA domain-containing protein 5 (Homo sapiens) (UniProt Q96QE3). Kind of experiment: Validation screen for small molecules that inhibit ELG1-dependent DNA repair in human embryonic kidney (HEK293T) cells expressing luciferase-tagged ELG1 (AID 493107). Further: nearly all actives have a fitted effect of over 70% in size. Further: potency means the concentration at half of the fitted maximal effect. In short, it runs like this:
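Luminescence from ONE-Glo, developed 30 min at room temperature, served as read-out of ELG1-luciferase levels. Beforehand, reporter HEK293T cells received 5-fluorouridine plus test compound for 16 hr at 37 °C.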

Experiment [4] deals with Thyrotropin-releasing hormone receptor (Homo sapiens) (UniProt P34981). Kind of experiment: qHTS for Small Molecule Agonists and Allosteric Enhancers of Human TRH Receptor: Validation Screen for Agonists (AID 493127;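 active means calcium activation more than 3 SD above the typical response in the agonist read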;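 further: intracellular calcium rise by fluo-8 fluorescence before TRH EC20 addition; 0% is about no effect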). Conditions: TRH receptor agonist cell assay; at 2 µM; stronger effect = higher value. In short, it runs like this:
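Cells 2000/well, 10% FCS, 18 h 33.5C/5% CO2 → fluo-8 Ca dye, RT 30 min–1.5 h → FDSS baseline 10 × 1 s → compound added → 230 cycles (1 s/cycle) agonist mode. TRH controls.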

Experiment [5] is described as follows: Nrf2 qHTS screen for inhibitors: Validation (AID 493153; active means well fitted inhibition curve with a large enough effect in the main read-out, with a control signal flat, not every such curve was filed as active; further: potency means the concentration at half of the fitted maximal effect). Conditions: Potency: luciferase luminescence; viability change: measured here: cytotoxicity max response. A digest of the protocol: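 Luminescence from an ARE-firefly luciferase reporter in A549 cells gives Nrf2 inhibition; an earlier CellTiter-Fluor fluorescent read flags cytotoxicity. Cells in 5% FBS OPTI-MEM received compound dilution series for 18-24 h at 37°C.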
For orientation: In qHTS, concentration-response curves come from the screen itself.

Experiment [6] has as its target D(1A) dopamine receptor (Homo sapiens) (UniProt P21728). Kind of experiment: HTS Assay for Allosteric Agonists of the Human D1 Dopamine Receptor: Primary Screen for Potentiators (AID 488982). Further: 0% is about no effect. In short, it runs like this: (§1)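 Calcium flux in an inducible, force-coupled HEK293 Trex D1 line (overnight at 30 C): agonist mode is the 180 s kinetic read after compound; potentiator mode is the following 180 s read after dopamine at EC20.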

For experiment [7] the target is unchanged. Kind of experiment: HTS Assay for Allosteric Agonists of the Human D1 Dopamine Receptor: Primary Screen for Antagonists (AID 488983).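 Further: calcium flux response to an EC80 dopamine challenge measured with no-wash dye; on the % scale 0 is the no-effect control and ±100 the full control effect; nearly all actives have a fitted effect of over 65% in size.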 A digest of the protocol: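 Cells are induced with tetracycline and incubated overnight at 30 C, then loaded with calcium dye for 30 to 90 minutes at room temperature. Compound addition is followed by a 180 s read, then an EC80 dopamine addition and another 180 s read.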

Experiment [8] has the same target. As to the kind of experiment: HTS Assay for Allosteric Agonists of the Human D1 Dopamine Receptor: Primary Screen for Agonists (AID 488981). Further: potency means the concentration at half of the fitted maximal effect. On activation: 0% is about no effect. In short, it runs like this:
as §1

Experiment [9] has as its target ATP-dependent 6-phosphofructokinase (Trypanosoma brucei brucei) (UniProt O15648). As to the kind of experiment: qHTS Assay to Find Inhibitors of T. brucei phosphofructokinase: hit validation (AID 492961).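 Further: luminescence reports ADP formed as PFK phosphorylates fructose-6-phosphate with ATP; series mostly up to about 51 µM; on the % scale 0 is the no-effect control and ±100 the full control effect.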 A digest of the protocol: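 Measures ADP output of PFK (1.25 nM) at 0.1 mM ATP, 0.5 mM F6P, pH 8.0 TEA buffer with 5 mM MgCl2. No-enzyme wells define full inhibition; uninhibited enzyme wells define zero.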

Chain of D(1A) dopamine receptor (Homo sapiens) (P21728 whole entry, looked up): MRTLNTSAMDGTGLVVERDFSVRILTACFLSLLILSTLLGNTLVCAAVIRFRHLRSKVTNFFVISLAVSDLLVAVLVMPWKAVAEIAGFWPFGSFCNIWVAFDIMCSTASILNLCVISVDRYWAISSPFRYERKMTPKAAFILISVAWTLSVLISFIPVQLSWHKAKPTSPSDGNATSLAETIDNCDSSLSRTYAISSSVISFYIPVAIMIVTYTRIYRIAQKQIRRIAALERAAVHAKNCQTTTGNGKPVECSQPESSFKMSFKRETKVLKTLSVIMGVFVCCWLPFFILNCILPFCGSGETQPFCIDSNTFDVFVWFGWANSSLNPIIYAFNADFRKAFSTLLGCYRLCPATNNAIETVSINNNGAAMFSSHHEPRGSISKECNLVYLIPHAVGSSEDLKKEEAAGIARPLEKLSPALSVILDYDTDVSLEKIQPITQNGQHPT
Chain of Thyrotropin-releasing hormone receptor (Homo sapiens) (P34981 whole entry, looked up): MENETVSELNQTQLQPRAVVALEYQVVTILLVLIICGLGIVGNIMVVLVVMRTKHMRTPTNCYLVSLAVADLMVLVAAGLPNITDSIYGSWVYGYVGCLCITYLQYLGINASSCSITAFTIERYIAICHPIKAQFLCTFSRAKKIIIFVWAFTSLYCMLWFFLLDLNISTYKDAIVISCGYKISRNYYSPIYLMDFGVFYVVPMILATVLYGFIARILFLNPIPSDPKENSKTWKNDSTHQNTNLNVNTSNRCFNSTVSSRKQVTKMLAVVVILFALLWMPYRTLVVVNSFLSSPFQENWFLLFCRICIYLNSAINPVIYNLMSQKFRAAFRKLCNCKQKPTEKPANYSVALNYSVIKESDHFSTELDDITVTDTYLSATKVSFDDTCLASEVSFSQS
Chain of ATPase family AAA domain-containing protein 5 (Homo sapiens) (Q96QE3 whole entry, looked up, the tested form may be a part): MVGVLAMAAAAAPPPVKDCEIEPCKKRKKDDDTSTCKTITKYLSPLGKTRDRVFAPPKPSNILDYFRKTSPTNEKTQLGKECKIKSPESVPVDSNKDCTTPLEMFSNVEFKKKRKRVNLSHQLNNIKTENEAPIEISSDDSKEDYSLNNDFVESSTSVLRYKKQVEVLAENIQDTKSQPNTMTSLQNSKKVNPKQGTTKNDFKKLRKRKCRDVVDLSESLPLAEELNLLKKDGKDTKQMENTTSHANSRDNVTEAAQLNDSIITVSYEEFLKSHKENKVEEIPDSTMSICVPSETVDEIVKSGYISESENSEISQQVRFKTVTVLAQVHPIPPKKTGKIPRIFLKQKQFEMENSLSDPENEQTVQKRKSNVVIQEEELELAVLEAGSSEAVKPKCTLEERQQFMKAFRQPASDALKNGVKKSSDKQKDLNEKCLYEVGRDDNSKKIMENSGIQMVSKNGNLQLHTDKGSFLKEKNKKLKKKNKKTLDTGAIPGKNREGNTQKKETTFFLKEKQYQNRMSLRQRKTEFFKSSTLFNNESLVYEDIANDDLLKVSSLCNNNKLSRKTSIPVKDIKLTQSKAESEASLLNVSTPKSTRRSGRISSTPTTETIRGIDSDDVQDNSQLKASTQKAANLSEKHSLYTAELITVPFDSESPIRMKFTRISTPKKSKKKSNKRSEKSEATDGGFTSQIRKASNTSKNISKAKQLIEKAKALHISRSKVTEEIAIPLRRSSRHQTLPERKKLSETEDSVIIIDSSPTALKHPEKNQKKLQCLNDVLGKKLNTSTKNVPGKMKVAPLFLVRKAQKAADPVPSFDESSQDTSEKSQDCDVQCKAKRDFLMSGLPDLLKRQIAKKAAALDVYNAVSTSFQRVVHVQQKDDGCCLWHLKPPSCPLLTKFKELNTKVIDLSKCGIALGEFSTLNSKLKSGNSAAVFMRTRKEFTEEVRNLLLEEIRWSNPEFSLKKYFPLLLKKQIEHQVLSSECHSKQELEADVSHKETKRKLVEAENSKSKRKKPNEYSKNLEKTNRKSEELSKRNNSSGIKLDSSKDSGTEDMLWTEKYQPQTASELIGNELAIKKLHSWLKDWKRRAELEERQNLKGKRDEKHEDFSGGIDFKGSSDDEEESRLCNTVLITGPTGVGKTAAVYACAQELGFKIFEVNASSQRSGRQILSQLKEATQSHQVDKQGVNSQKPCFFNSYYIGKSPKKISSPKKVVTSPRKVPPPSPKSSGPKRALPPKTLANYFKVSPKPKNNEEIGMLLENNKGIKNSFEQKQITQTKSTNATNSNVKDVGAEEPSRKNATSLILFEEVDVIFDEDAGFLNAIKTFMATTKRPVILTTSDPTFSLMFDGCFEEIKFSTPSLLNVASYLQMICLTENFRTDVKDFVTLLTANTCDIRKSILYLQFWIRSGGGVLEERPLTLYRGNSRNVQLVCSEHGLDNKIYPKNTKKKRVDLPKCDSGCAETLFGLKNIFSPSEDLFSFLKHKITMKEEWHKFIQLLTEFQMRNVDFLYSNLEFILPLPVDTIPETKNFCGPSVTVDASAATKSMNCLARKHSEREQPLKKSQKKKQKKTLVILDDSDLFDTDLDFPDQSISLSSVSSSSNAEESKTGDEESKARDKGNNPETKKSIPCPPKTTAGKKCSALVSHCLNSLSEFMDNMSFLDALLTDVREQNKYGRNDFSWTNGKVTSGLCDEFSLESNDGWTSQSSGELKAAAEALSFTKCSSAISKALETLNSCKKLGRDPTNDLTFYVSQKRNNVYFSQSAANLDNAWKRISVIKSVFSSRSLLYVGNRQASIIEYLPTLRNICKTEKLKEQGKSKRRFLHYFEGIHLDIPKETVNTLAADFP
Chain of ATP-dependent 6-phosphofructokinase (Trypanosoma brucei brucei) (O15648 whole entry, looked up): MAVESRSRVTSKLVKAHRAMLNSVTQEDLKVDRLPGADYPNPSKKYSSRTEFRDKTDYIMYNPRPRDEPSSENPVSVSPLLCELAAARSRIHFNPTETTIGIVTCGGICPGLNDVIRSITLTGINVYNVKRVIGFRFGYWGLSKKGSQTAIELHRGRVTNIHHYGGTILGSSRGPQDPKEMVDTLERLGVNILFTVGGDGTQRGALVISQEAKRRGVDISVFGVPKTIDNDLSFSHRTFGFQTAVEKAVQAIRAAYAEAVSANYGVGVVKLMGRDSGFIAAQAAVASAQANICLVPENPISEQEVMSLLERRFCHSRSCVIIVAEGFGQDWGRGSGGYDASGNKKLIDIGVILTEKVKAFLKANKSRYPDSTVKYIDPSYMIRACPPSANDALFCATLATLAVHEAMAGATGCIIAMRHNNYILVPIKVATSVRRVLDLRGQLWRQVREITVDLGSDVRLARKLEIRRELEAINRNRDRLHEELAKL

Regarding `[Li+]`, the compound was called inactive in [1]. The Potency entry in experiment [2], in [3] and in experiment [5] was “inactive” in each case. In [4], the activation was 1.31% (inactive). Besides, the viability change in experiment [5] turned out to be 6.42%.
Turning to `C=CC1(C)CC(=O)C2(O)C(C)(O1)C(OC(C)=O)C(O)C1C(C)(C)CCC(O)C12C` (centres undefined), the result in [1] was inactive. Besides, the Potency result in experiment [6], in [7], in [3] and in experiment [5] was “inactive” each time. The viability change in experiment [5] turned out to be 4.77%.
Consider `Nc1ccc2c3c(cccc13)C(=O)NC2=O`, for which the result in experiment [1] was inactive. The Potency entry in experiment [7] and in experiment [3] was “inactive” each time. In [4], the activation was 87.4% (active).
As for `O=c1[nH]c(=O)c2nc3ccccc3nc2[nH]1`, the outcome in experiment [1] was inactive. In addition, the Potency result in [6], in experiment [2] and in experiment [5] was “inactive” in each case. Further, the activation in experiment [4] is 3.81% (inactive). Further, in experiment [5], the viability change is -5.91%.
Take `CC(C)(C)c1cc(/C=C(\C#N)C(N)=S)cc(C(C)(C)C)c1O`: the outcome in experiment [1] was inactive. The Potency result in experiment [2] was “inactive”. For the same compound, the activation in experiment [4] is 10.6% (inactive).
For `N[C@H](C(=O)O)[C@H]1C[C@@H]1C(=O)O`, the call in [1] was inactive. The Potency entry in experiment [6], in experiment [7], in [2], in experiment [3] and in [5] was “inactive” each time. The viability change in [5] was 2.9%.
For `COc1cc(/C=C(\C#N)C(=O)Nc2nnc(C(F)(F)F)s2)ccc1OCc1ccc(C(F)(F)F)cc1C(F)(F)F`, the Potency entry in [8], in experiment [6], in experiment [7], in experiment [2] and in experiment [3] was “inactive” in each case.
Regarding `NCCCCN`, the call in [1] was inactive. Further, the Potency entry in [7], in [2], in experiment [3] and in experiment [5] was “inactive” throughout. In addition, the activation in experiment [4] is 1.31% (inactive). Also, the viability change in experiment [5] was -1.47%.
Consider `N[C@H](C(=O)O)[C@H](O)C(=O)O`, for which the result in [1] was inactive. Also, the Potency result in [6], in experiment [7], in experiment [2] and in experiment [5] was “inactive” in each case. The activation in experiment [4] is 0.0625% (inactive). Also, the viability change in experiment [5] worked out at 7.86%.
On to `CC(=O)SC1CC2=CC(=O)CC[C@]2(C)C2CC[C@@]3(C)C(CC[C@@]34CCC(=O)O4)C12` (some centres undefined), for which the Potency result in [8], in experiment [6], in experiment [7], in experiment [2] and in experiment [5] was “inactive” throughout. In experiment [3], the Potency is 7.3 µM (active). For the same compound, in experiment [5], the viability change is -9.73%.
For `O=c1cc(-c2ccccc2F)[nH]c2cc3c(cc12)OCO3`, the Potency result in experiment [8], in experiment [6], in experiment [7] and in experiment [3] was “inactive” throughout. Further, the Potency in [2] was 5.17 µM (active).
Consider `CC(O)C(O)[C@H]1CNc2nc(N)[nH]c(=O)c2N1` (some centres undefined), for which the Potency result in experiment [8], in experiment [6], in [7], in experiment [2] and in experiment [3] was “inactive” each time. Moreover, in experiment [9], the compound was called inactive.
Consider `COc1cc(C(O)CO)ccc1O` (centres undefined), for which, in [1], the compound was called inactive. Further, the Potency result in experiment [2], in experiment [3] and in experiment [5] was “inactive” throughout. In addition, the activation in experiment [4] is 0.688% (inactive). Further, the viability change in [5] was found to be 3.88%.
Regarding `CCCCOc1cc(CC2CNC(=O)N2)ccc1OC` (centres undefined), the outcome in experiment [1] was inactive. The Potency entry in [7], in experiment [2], in experiment [3] and in experiment [5] was “inactive” throughout. For the same compound, in experiment [4], the activation is 0.75% (inactive). Moreover, the viability change in [5] is 4.87%.
For `Nc1nc2c(nc(Br)n2C2OC3COP(=O)(O)O[C@@H]3C2O)c(=O)[nH]1` (some centres undefined), the Potency result in experiment [8], in experiment [6], in [7], in experiment [2], in experiment [3] and in [5] was “inactive” throughout. Moreover, the viability change in experiment [5] came out at 2.34%.
As to `CCCCCCCCCCCCCCCCCCOC[C@H](COP(=O)([O-])OCC[N+](C)(C)C)OC`, the compound was called inactive in experiment [1] and in experiment [9]. Besides, the Potency entry in [6] and in experiment [3] was “inactive” throughout. Moreover, in experiment [4], the activation is 0.938% (inactive).
For the compound `COc1ccc2c(c1)CCC1C2CC[C@@]2(C)C1CC[C@@H]2NCCCCCCN1C(=O)C=CC1=O` (some centres undefined), the result in experiment [1] was inactive. Also, the Potency result in experiment [6], in experiment [2], in experiment [3] and in experiment [5] was “inactive” throughout. In addition, the viability change in [5] is -5.2%.
For the compound `CC[n+]1c(/C=C/C=C2/N(C)c3ccccc3C2(C)C)sc2ccccc21`, the Potency is 11.2 µM (active) in [8] and 2.31 µM (active) in experiment [3]. Besides, the Potency result in experiment [6], in experiment [7] and in [2] was “inactive” throughout.
For `O=c1cc(-c2ccccc2)[nH]c2nc(Cl)ccc12`, the compound was called inactive in [1]. The Potency result in experiment [7], in experiment [2] and in experiment [5] was “inactive” throughout. In [4], the activation was -0.438% (inactive). Besides, in experiment [5], the viability change is -13.6%.
Consider `OC[C@H]1NC[C@@H](O)[C@@H]1O`, for which the Potency result in [8], in experiment [6], in experiment [7], in experiment [2], in experiment [3] and in [5] was “inactive” in each case. Also, in experiment [4], the activation was 1.19% (inactive). In experiment [5], the viability change was 4.02%.
Regarding `COc1ccc(CCN(C)CCc2ccc(OC)c(OC)c2)cc1OC`, the compound was called inactive in experiment [1]. The Potency entry in [6], in [2], in experiment [3] and in experiment [5] was “inactive” throughout. Moreover, in experiment [4], the activation is -4.19% (inactive). In addition, in [5], the viability change stood at 4.35%.
For the compound `OC1(c2ccc(Cl)cc2)CCN(Cc2c[nH]c3ccccc23)CC1`, the result in experiment [1] was inactive. The Potency result in [2], in [3] and in experiment [5] was “inactive” throughout. Moreover, the activation in experiment [4] is 7.75% (inactive). Further, the viability change in [5] is -2.32%.
On to `N#Cc1cc([N+](=O)[O-])c2sc(C(N)=O)[n+]([O-])c2c1`, for which the Potency entry in experiment [8], in experiment [6], in [7] and in [2] was “inactive” each time. For the same compound, in experiment [3], the Potency is 16.4 µM (active).
On to `CCCCOC(=O)NS(=O)(=O)c1sc(CC(C)C)cc1-c1ccc(Cn2c(CC)nc3c(C)cc(C)nc32)cc1`, for which, in experiment [1], the compound was called inactive. Also, the Potency entry in [6] and in experiment [2] was “inactive” each time. The Potency in [3] is 8.2 µM (active). Further, in experiment [4], the activation is 2.25% (inactive).
On to `C=CCN1CCc2c(cc(O)c(O)c2Br)[C@@H](c2ccccc2)C1`, for which, in [1], the result was inactive. In addition, the Potency result in [6], in experiment [2], in [3] and in experiment [5] was “inactive” in each case. The activation in [4] was -5.81% (inactive). Moreover, the viability change in experiment [5] is -6.77%.
As for `O=C(N[C@@H](Cc1ccccc1)C(=O)CCl)OCc1ccccc1`, the result in experiment [1] was inactive. Besides, the Potency entry in experiment [6] and in experiment [2] was “inactive” each time. Also, the Potency in [3] was 8.2 µM (active); in experiment [5], 14.6 µM (active). In addition, in [4], the activation was -3.75% (inactive). Besides, the viability change in [5] was -11.4%.
For `c1ccc2c(c1)CCC[C@H]2Nc1nc2ccccc2[nH]1`, the Potency entry in [8], in [6], in [7], in experiment [2] and in [5] was “inactive” throughout. Also, the viability change in experiment [5] is -8.96%.
Turning to `CN(CC[C@@H](Oc1ccc(C(F)(F)F)cc1)c1ccccc1)CC(=O)O`, the Potency entry in [8], in [6], in experiment [2] and in experiment [3] was “inactive” each time.
Turning to `Brc1c(Br)c(Br)c2[nH]cnc2c1Br`, the Potency entry in experiment [8], in [7] and in experiment [2] was “inactive” each time. For the same compound, the Potency in experiment [3] was 4.61 µM (active).
As to `CCCCCCCCCCC(C)(C)C(=O)Nc1c(OC)cc(OC)cc1OC`, the Potency result in [8], in experiment [6], in experiment [2] and in experiment [3] was “inactive” throughout.
Consider `CNCCc1cnc(CCC(c2ccccc2)c2ccccc2)[nH]1`, for which the Potency entry in experiment [6], in experiment [7], in [2] and in experiment [3] was “inactive” in each case.
On to `CN1CCc2cc(Cl)c(O)cc2[C@@H](c2ccccc2)C1`, for which the Potency entry in experiment [8], in experiment [6], in [2], in [3] and in experiment [5] was “inactive” throughout. For the same compound, the viability change in experiment [5] amounted to 5.24%.
